# ssDAF-12 act – S. stercoralis DAF-12 nuclear receptor activators, primary screen, cell-based, luminescence, HEK293, GRIP1 co-expression, lit1-tk-luc. Nuclear hormone receptor DAF-12 (Strongyloides stercoralis). HEK293 ssDAF-12/GRIP1 lit1-tk-luc reporter; % of 3 µM dafachronic acid response. activation, % at 6.8 µM. actives 1% (n = 370,000);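 active = activation above the mean over all tested compounds plus 3 SD, cut at about 0.9% in these data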;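 also: 0% = DMSO-only wells and 100% = 3 µM delta7-dafachronic acid wells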
# FXN GAA850 act – FXN promoter activators, primary screen, cell-based, luciferase luminescence, HEK293 lucGAA850; actives 0.56% (n = 360,000); HEK293 lucGAA850 FXN promoter luciferase reporter, 24 h; percent of 10 µM SAHA response; activation, % at 6 µM;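 active = activation above the average of all compounds screened plus 3 SD, cutoff fixed separately per campaign, cut at about 7.5% in these data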;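 also: 0% = DMSO wells and 100% = 10 µM SAHA wells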
# hgDAF12 agonist – H. glycines DAF-12 receptor agonists, primary screen, cell-based, luminescence, HEK293, GAL4 fusion, UAS-luciferase; Nuclear hormone receptor DAF-12 (Heterodera glycines), GAL4 fusion; activation, % at 6.8 µM; HEK293 GAL4-hgDAF12 UAS-luciferase reporter, agonist luminescence; normalized to butyrate control; actives 1.8% (n = 370,000);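 active = activation above a cutoff set at the mean of all screened compounds plus 3 SD, cut at about 10% in these data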;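 also: 0% = DMSO wells and 100% = sodium butyrate wells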
# hcDAF-12 act – H. contortus DAF-12 nuclear receptor activators, primary screen, cell-based, luminescence, HEK293, lit1-tk-luc reporter; HEK293 hcDAF-12 lit1-tk-luc reporter; 0% DMSO, 100% Δ7-dafachronic acid; activation, % at 6.8 µM; actives 1.4% (n = 370,000);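 active = activation above the mean of all tested compounds plus 3 SD, cut at about 5.5% in these data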;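 also: 100% = response to 3 µM Δ7-dafachronic acid high control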
# DAX1 inh-1 – DAX1 (NR0B1) inhibitors on StAR promoter, primary screen, cell-based, luminescence, SF-1 (NR5A1), full-length DAX-1; AID 652010, 2013; HEK293T StAR-luciferase reporter, SF-1/DAX-1 repression relief; inhibition, % at 6.8 µM; actives 1.1% (n = 370,000);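 active = inhibition above the mean over all tested compounds plus 3 SD, cut at about 3.6% in these data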;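 also: 0% = DAX-1 cells with DMSO and 100% = cells lacking DAX-1 with DMSO; higher inhibition means more luminescence from relief of DAX-1 repression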
# DAX1 inh-2 – DAX1 (NR0B1) inhibitors, primary screen, cell-based, HEK293, Gal4-DAX1, luciferase luminescence. inhibition, % at 6.75 µM. Nuclear receptor subfamily 0 group B member 1 (Homo sapiens), P51843. actives 0.99% (n = 340,000). HEK293 Gal4-DAX1 luciferase reporter;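 active = inhibition above the mean over all tested compounds plus 3 SD, cut at about 4.2% in these data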;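 also: 0% = DAX1-transfected cells with DMSO and 100% = empty-vector control cells with DMSO; inhibition shows as a rise in luminescence from relieved DAX1 repression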
# hgDAF12 ag – H. glycines DAF-12 receptor agonists, confirmation, cell-based, luminescence, HEK293, GAL4-LBD fusion; shares compounds with hgDAF12 agonist; HEK293 GAL4-hgDAF12 luciferase reporter, agonist mode; percent of butyrate response; activation, % at 6.8 µM; actives 80% (n = 3,300);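 active = mean activation over triplicate wells above the hit cutoff derived from the earlier primary screen, cut at about 11% in these data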;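 also: 0% = DMSO low control and 100% = 2 mM sodium butyrate high control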
# LXRb DAF12 ctr – LXR agonists, Gal4 luciferase reporter, confirmation, counter-screen for hgDAF-12 agonist project, cell-based, luminescence, HEK293, H. glycines campaign. shares compounds with hgDAF12 agonist. 24 h. activation, % at 6.8 µM. 3,300 tested, under 10 active;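 active = mean activation of the triplicate above a set limit carried over from the primary screen, none filed active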
# Target sequence (P55055 whole entry, looked up, the tested form may be a part): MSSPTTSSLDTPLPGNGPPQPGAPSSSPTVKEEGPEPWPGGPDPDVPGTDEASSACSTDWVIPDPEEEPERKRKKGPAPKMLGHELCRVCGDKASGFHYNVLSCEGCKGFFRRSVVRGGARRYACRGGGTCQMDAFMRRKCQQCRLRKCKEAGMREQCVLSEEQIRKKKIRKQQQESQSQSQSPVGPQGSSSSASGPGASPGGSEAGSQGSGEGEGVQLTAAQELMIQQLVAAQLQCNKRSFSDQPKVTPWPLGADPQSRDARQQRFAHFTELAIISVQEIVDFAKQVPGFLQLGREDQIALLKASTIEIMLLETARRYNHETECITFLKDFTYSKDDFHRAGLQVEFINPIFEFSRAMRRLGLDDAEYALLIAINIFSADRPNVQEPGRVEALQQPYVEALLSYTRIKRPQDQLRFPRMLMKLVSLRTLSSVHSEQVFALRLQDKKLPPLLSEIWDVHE
# * hit, by the source's call; . = no result given. Compounds with a hit are over-represented: about 4.5% of the library has one in this group of screens.
SMILES,ssDAF-12 act,FXN GAA850 act,hgDAF12 agonist,hcDAF-12 act,DAX1 inh-1,DAX1 inh-2,hgDAF12 ag,LXRb DAF12 ctr
O=C(COCc1ccncc1)N1CCN(c2ccc(F)cc2Cl)CC1,-2,.,-2,-2,-2,.,.,.
Cn1cnnc1SCC(=O)Nc1ccc2nc(SCc3ccccc3F)sc2c1,-1,5,13*,1,1,2,13*,0
c1ccc2c(c1)N=C(N1CCN(Cc3ccc4c(c3)OCO4)CC1)c1ccccc1S2,-1,.,1,-1,-1,.,.,.
Cc1ccc(/C=N/NC(=O)c2cccs2)o1,0,2,10,1,1,1,.,.
CC(C)Cn1c(/C=C/c2ccccc2)nc2ccccc21,0,6,14*,1,3,0,9,0
COC(=O)C1CN(Cc2ccccc2)CCS(=O)(=O)N1Cc1cccc(Cl)c1 (configuration not stated),-1,.,1,-2,0,.,.,.
Cc1ccc(NC(=O)c2cc(F)c(F)cc2Cl)nc1,0,2,17*,1,3,1,11*,0
O=C(CNC(=O)c1ccc(-c2ccccc2)cc1)OCc1ccc(Br)cc1,0,3,13*,2,0,0,6,0
CC(=O)Nc1cccc(-c2csc(Nc3ccc(Cl)cn3)n2)c1,0,3,13*,2,3.8*,5.9*,13*,1
Cc1ccc(NC(=O)OC2CC3CC2[C@H]2CCCCN2[C@H]3Cc2ccccc2)cc1 (some centres not stated),-1,.,2,0,0,.,.,.
O=C(N/N=C/C(Cl)=C/c1ccccc1)c1ccco1,0,6,22*,5,4.0*,2,12*,1
Fc1ccc2nc(Nc3nc4cc5c(cc4s3)OCCO5)sc2c1,1.5*,4,15*,2,4.2*,1,5,1
CN(C)c1ccc(/C=C2\CCCCC2=O)cc1,0,5,18*,5,4,4,14*,1
Cc1[nH]n2c(=O)c3c(nc2c1-c1ccc(F)cc1)CCCC3,-1,-1,4,1,0,.,.,.
O=C(N/N=C/c1cccc(F)c1)c1ccc(Cl)cc1,0,5,18*,2,3.7*,3,12*,0
COC(=O)CC#C[C@H](C)[C@@H](NS(=O)(=O)c1ccc([N+](=O)[O-])cc1)C(C)(C)C,-1,.,1,0,1,.,.,.
S=c1[nH]c(-c2ccccc2)cn1/N=C/c1cccs1,1,0,14*,5.6*,0,1,5,0
COc1ccc(Cn2cc(CN3[C@@H](CC(C)C)COc4cccc(F)c4S3(=O)=O)nn2)cc1,-2,.,0,-1,-1,.,.,.
NC(=O)c1ccsc1NC(=O)c1cccs1,-1,1,4,3,2,0,.,.
COc1cccc(C(=O)NCCSc2ccc(F)cc2)c1,0,5,14*,3,3,0,12*,0
CCOC(=O)c1c(C)[nH]c(C(=O)CSc2ccccc2)c1C,1,1,18*,5.6*,4,0,14*,1
COc1ccc(NC(=O)c2cc3ccccc3o/c2=N\NS(=O)(=O)c2ccc(C)cc2)cc1,0,3,14*,6.0*,2,2,13*,1
COC(=O)c1cc(-c2cc(Cl)cc(Cl)c2)c(=O)n2c1CCC2,-1,.,-1,0,-1,.,.,.
CCCN1C(=O)c2cc(C(=O)NC3CCCCCC3)ccc2C1O (configuration not stated),0,6,18*,3,3.8*,2,14*,1
O=[N+]([O-])c1ccc(S(=O)(=O)CC(CN2CCCCC2)N2CCCCC2)cc1 (configuration not stated),-1,5,0,2,0,0,.,.
SMILES,ssDAF-12 act,FXN GAA850 act,hgDAF12 agonist,hcDAF-12 act,DAX1 inh-1,DAX1 inh-2,hgDAF12 ag,LXRb DAF12 ctr
Cc1ccc(NC(=O)c2[nH]cnc2C(=O)NN)cc1,-1,2,13*,0,1,1,2,0
Cc1cccc(/C(N)=N/OC(=O)c2cccnc2)c1,1.1*,3,20*,5,3,2,11*,1
CC1(C)Cc2c(c(N3CCOCC3)nc3sc(C(=O)Nc4cccc(Cl)c4)c(N)c23)CO1,-1,2,3,0,0,0,.,.
Clc1ccc(-c2cc3nc(NCc4cccc(Cl)c4)ccn3n2)cc1,0,2,14*,4,3.9*,.,17*,1
COc1ccc(NC(=O)Nc2ccc(F)cc2F)c(C)c1,-2,0,5,0,0,0,.,.
COc1ccc(-n2c(SCc3nc4ccccc4[nH]3)nc3ccccc3c2=O)cc1,-1,.,1,1,0,.,.,.
COc1ccc(NC(=O)/C=C/c2ccccc2)c([N+](=O)[O-])c1,0,2,16*,2,2,2,12*,0
Cc1ccc(S(=O)(=O)n2ccc(-c3c(-c4ccc(F)cc4)noc3C)n2)cc1,-1,.,0,-3,-4,.,.,.
Cc1oc(-c2ccc(-c3ccccc3)cc2)nc1CN1CCN(CC(=O)N(C)C)CC1,0,4,15*,6.5*,3,1,14*,1
COc1ccc(C(=O)OCCCN(C)C2CN(Cc3cn(Cc4ccccc4C(F)(F)F)nn3)S(=O)(=O)C2)cc1OC (configuration not stated),-2,.,-3,-2,-2,.,.,.
COc1cccc(COc2ccc3c(C)cc(=O)oc3c2)c1,0,4,16*,3,3,3,14*,1
Cc1ccc(C(=O)Nc2ncc(C)s2)o1,0,1,20*,3,2,1,15*,1
COC(=O)[C@]12C[C@H](CC(=O)NCC3CCCCC3)C(=O)N(CCc3ccc(OC)c(OC)c3)C1=C[C@H](C(C)C)O[C@@H]2C1CC1,-1,.,1,-2,1,.,.,.

# Source: PubChem (The Scripps Research Institute Molecular Screening Center)
